Reference: PubChem BioAssay (Tox21)
Results filed as inconclusive are left out. Active and inactive are the calls of the source. Calls come from the whole dose curve; as a rule, active = well fitted cell-killing curve with a large enough effect in the repeat runs (not every such curve was filed as active); inconclusive = weak or mixed curves, or effect the other way; inactive = no such curve, though single readings can be large or run the other way.

Experiment: qHTS assay to identify small molecule antagonists of the estrogen related receptor signaling pathway with the pleiotropic PPARgamma coactivator (PGC) from Tox21 10K library - cell viability counter screen (AID 1224840); note: nearly all actives have a fitted effect of over 40% in size
Details: PGC/ERR reporter cells viability, CellTiter-Fluor, 17.5 h; series mostly up to 92.4 µM; viability change, negative = cytotoxic: at the top concentration
Summary of the method: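 Counter-screen for cytotoxicity: after 17.5 h compound exposure at 37 C, CellTiter-Fluor reagent added to PGC/ERR cells for 30 min and fluorescence read. Cells were seeded at 2,000 per well 6 h before dosing.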
% is set by controls: 0 for no effect and ±100 for the full control effect; potency is the fitted concentration of half-maximal effect.

| SMILES | viability change, negative = cytotoxic | Potency |
| --- | --- | --- |
| CC1(C)COCN1 | -6.72% (inactive) | – |
| CCCCOC(=O)C(C)CC (stereo not given) | 4.13% (inactive) | – |
| CO[Si](CCC1CCC2OC2C1)(OC)OC (stereo not given) | 5.49% (inactive) | – |
| Clc1ccc(C(c2ccccc2Cl)C(Cl)Cl)cc1 (stereo not given) | 0.471% [at 42.5 µM] (inactive) | – |
| CC1=CCC(=O)O1 | -5.17% (inactive) | – |
| CC(C)c1cccc(C(C)C)c1N1C(=O)c2ccc(O)cc2C1=O | 8.12% (inactive) | – |
| COc1cccc(OC)c1O | -1.7% (inactive) | – |
| C=C(C)CCCC | -11.4% (inactive) | – |
| CCOCOCC | -5.81% (inactive) | – |
| CCN=C1C=CC(=C(c2ccc(N(CC)CC)cc2)c2ccc(N(CC)CC)cc2)c2ccccc21 | – | 9.63 µM (active) |
| CCCC(=O)OCC(COC(=O)CCC)OC(=O)CCC | -2.33% (inactive) | – |
| CCO[Si](C)(C)OCC | -0.932% (inactive) | – |
| CS(C)(=O)=O | -1.27% (inactive) | – |
| CCCCCCCCCCCCN(CCO)CCO | – | 60.9 µM (active) |
| CC(C)=CCCC(C)O (stereo not given) | 5.93% (inactive) | – |
| C#CC(O)CCC (stereo not given) | 0.334% (inactive) | – |
| C/C=C/C(=O)C1=C(C)CCCC1(C)C | -3.9% (inactive) | – |
| CCc1cccc(CC)c1NC(=O)C(=O)O | -3.85% (inactive) | – |
| COc1ccccc1C=O | -2.8% (inactive) | – |
| CCOC(=O)CN | -0.147% (inactive) | – |
| Cc1cccc(C)c1NC(=O)CN1CCN(CCCC(c2ccc(F)cc2)c2ccc(F)cc2)CC1 | -22.2% [at 42.5 µM] (inactive) | – |
| O=C1OC(OC(=O)c2cccnc2Nc2cccc(C(F)(F)F)c2)c2ccccc21 (stereo not given) | 1.21% [at 42.5 µM] (inactive) | – |
| C=CC/C=C/C/C=C/C/C=C/C | -3.78% (inactive) | – |
| CCOC(OCC)C(=O)c1ccccc1 | 7.95% (inactive) | – |
| Oc1cc2ccccc2cc1O | -2.42% (inactive) | – |
| Cc1cccc(N(C)C)c1 | 0.413% (inactive) | – |
| CCCCCCCC/C=C/CCCOC(C)=O | 3.08% (inactive) | – |
| Cc1cncc(C)c1 | -0.189% (inactive) | – |
| O=CC1CC1 | -0.913% (inactive) | – |
| CCCCOCC | -1.78% (inactive) | – |
